The whole screen tested about 21,000 compounds, of which fewer than 10 were called active. Not all results are given here. Values without a mark were called inactive.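 The calls were made as follows: active = inhibition above 50% at the 20 µM single-dose screen; inactive = the rest.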
Biological target: Alkaline phosphatase, tissue-nonspecific isozyme (Homo sapiens) (UniProt P05186)
Test: blockers of alkaline phosphatase TNAP activity – biochemical, colorimetric, phosphate release readout, primary screen (AID 614)
Conditions: purified TNAP, pNPP, malachite green phosphate absorbance; at 20 µM; hits give high values

Sequence of Alkaline phosphatase, tissue-nonspecific isozyme (Homo sapiens) (P05186 whole entry, looked up): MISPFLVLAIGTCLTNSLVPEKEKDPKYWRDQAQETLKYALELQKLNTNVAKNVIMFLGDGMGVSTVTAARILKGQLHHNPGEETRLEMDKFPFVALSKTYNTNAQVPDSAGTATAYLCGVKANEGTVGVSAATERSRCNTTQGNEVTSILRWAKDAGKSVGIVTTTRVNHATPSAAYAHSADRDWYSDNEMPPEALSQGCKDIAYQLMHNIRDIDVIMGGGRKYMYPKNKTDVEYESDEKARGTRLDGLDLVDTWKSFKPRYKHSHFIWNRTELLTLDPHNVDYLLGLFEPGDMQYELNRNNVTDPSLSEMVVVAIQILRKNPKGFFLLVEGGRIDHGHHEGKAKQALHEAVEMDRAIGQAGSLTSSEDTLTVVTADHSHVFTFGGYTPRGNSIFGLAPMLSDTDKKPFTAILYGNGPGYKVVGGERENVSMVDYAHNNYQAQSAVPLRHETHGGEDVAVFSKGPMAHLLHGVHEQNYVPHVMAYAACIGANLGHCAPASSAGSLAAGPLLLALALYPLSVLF

Question: How did the inhibition turn out when `Cc1c(C(=O)OCc2cc(=O)n3cc(Br)ccc3n2)oc2ccccc12` was run?
Answer: -2.2%

Question: Which inhibition does the source give for `Cc1ccc(Oc2ccc(N)cc2)cc1` here?
Answer: 15%

Question: How did the inhibition turn out when `Cc1cc(N2CCCC2)n2nc(C)c(-c3ccccc3)c2n1` was run?
Answer: 8.2%

Question: Which inhibition does the source give for `CC(C)C1Cc2c(sc3c2c(=O)n(-c2ccccc2)c2nncn32)CO1` (stereo not given) here?
Answer: 10.1%

Question: How did the inhibition turn out when `COC(=O)c1cc(OC)c(OC)cc1NC(=O)C1CCCO1` (stereo not given) was run?
Answer: 6%

Question: Which inhibition does the source give for `CC(=O)N1CCN(C(=O)Nc2cccc(C(F)(F)F)c2)CC1` here?
Answer: -0.7%

Question: For `CCCC(=O)Nc1ccc2c(c1)nc1n2CCSC1`, which inhibition is on record?
Answer: 3.5%

Question: With `O=C(CSc1nnc(-c2ccoc2)o1)N1CCOCC1` as the compound, how does the inhibition read?
Answer: -1.3%

Question: Which inhibition does the source give for `c1cnc(NC2C3CC4CC(C3)CC2C4)nc1` (stereo not given) here?
Answer: 3.8%

Question: `N#CC(C(N)=O)=C1CCC2(CC1)OCCCCO2` was tested. Which inhibition did it give?
Answer: 13.2%

Question: `Cc1ccc(S(=O)(=O)N2CCC(N3CCCCCC3)CC2)cc1` was tested. Which inhibition did it give?
Answer: 7%

Question: Which inhibition does the source give for `COc1ccc(-c2nnc(SCC(=O)c3ccco3)n2-c2ccccc2)cc1` here?
Answer: 2.3%

Question: With `O=C(c1cccc(S(=O)(=O)N2CCOCC2)c1)N1CCOCC1` as the compound, how does the inhibition read?
Answer: 6.8%

Question: For `CCc1ccc(N2CC(C(=O)NC3=NCCS3)CC2=O)cc1` (stereo not given), which inhibition is on record?
Answer: -4.1%

Question: For `COC(=O)[C@H](Cc1ccccc1)NC(=O)N1CC(C)OC(C)C1` (stereo not given in full), which inhibition is on record?
Answer: 6.7%

Question: How did the inhibition turn out when `CC(C)OCCCNc1nc2c(c(=O)n(Cc3ccccc3F)c(=O)n2C)n1C` was run?
Answer: 11.4%

Question: With `N#Cc1c2c(c(-c3ccccc3)[nH]c1=O)CCCC2` as the compound, how does the inhibition read?
Answer: 9.6%

Question: Which inhibition does the source give for `Cc1ccc(C(C(=O)NC2CCCC2)N(Cc2ccco2)C(=O)CCC(=O)Nc2ccccn2)cc1` (stereo not given) here?
Answer: 7.3%

Question: How did the inhibition turn out when `COc1c(O)cccc1-c1nnn(CCC(=O)OCC(=O)c2ccccc2)n1` was run?
Answer: 2.2%

Question: How did the inhibition turn out when `O=C(O)c1cscn1` was run?
Answer: 4.2%

Question: For `O=C(CSc1nnc(-c2ccccn2)n1-c1ccccc1)Nc1ccc2c(c1)OCO2`, which inhibition is on record?
Answer: 3.6%

Question: Which inhibition does the source give for `COc1ccc(C(=O)Nc2ccc(S(=O)(=O)Nc3onc(C)c3C)cc2)cc1OC` here?
Answer: 0.4%

Question: How did the inhibition turn out when `CCOC(=O)C1=C(C)NC(=O)N(C(C)=O)C1c1ccc(Cl)cc1` (stereo not given) was run?
Answer: 10%

Question: For `O=C(NCCSc1ccccc1)c1ccco1`, which inhibition is on record?
Answer: 13.2%

Question: Which inhibition does the source give for `CCc1nc2ccccc2n(CCOCCOCCn2c(=O)c(CC)nc3ccccc32)c1=O` here?
Answer: 8.8%

Question: With `COc1cccc(N(CC(=O)Nc2cccc(N(C)S(C)(=O)=O)c2)S(C)(=O)=O)c1` as the compound, how does the inhibition read?
Answer: 0%

Question: With `CS(=O)(=O)N1CCN(C(=O)c2cc3ccccc3oc2=O)CC1` as the compound, how does the inhibition read?
Answer: 11.1%

Question: For `COc1ccc(CNC(=O)c2c(C)cc(=O)oc2C)cc1OC`, which inhibition is on record?
Answer: 11.6%

Question: For `COc1ccc(-n2c(SCC(=O)OC(C)C)nnc2-c2ccccn2)cc1`, which inhibition is on record?
Answer: 7.8%

Question: Which inhibition does the source give for `CCN(CC)S(=O)(=O)c1cccc(C(=O)Nc2ccccc2)c1` here?
Answer: 3.8%

Question: How did the inhibition turn out when `Cc1cc(C)nc(SCc2nnc(SCC(=O)OC3CCCCC3)o2)n1` was run?
Answer: 2.9%

Question: Which inhibition does the source give for `CNC(=O)c1nnn(-c2ccccc2)c1C(=O)NC` here?
Answer: 6.4%

Question: How did the inhibition turn out when `COC(=O)c1ccc(NC(=O)CSc2nnc(CNc3ccc(OC)cc3)n2C)cc1` was run?
Answer: -7.8%

Question: For `CCc1nc2oc3ccccc3c(=O)c2c(=O)n1Cc1ccc(OC)cc1`, which inhibition is on record?
Answer: 6.6%

Question: For `CCOC(=O)c1cc2cc(C)ccc2[nH]1`, which inhibition is on record?
Answer: -8.6%
